11 compounds from PubChem BioAssay (NCI) can be followed below.

Compounds without any hit were thinned out: in the full panel of roughly 83,000, 20% have a hit.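 Step 1: grow cells in 96-well plates. Step 2: add test compound at a single concentration. Step 3: incubate 48 h. Step 4: record percent growth.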 Values without a mark were called inactive. The source made the active and inactive calls. Rule for the calls: active = growth percent below 10; inactive = the rest.

Common to all, as to assay: NCI-60 one-dose screen, 48 h (100 = growth as untreated, 0 = no growth, -100 = all killed)
Holding throughout (details): 10 µM unless noted

Test [1] relates to OVCAR-8 ovarian.
In test [2] the test system is OVCAR-5 ovarian.
In test [3] the test system is OVCAR-4 ovarian.
Test [4] relates to SK-OV-3 ovarian.
The test system of test [5] is IGROV1 ovarian.
For test [6], the system named is OVCAR-3 ovarian.
For test [7], the system named is HS 578T breast.
Test [8] concerns NCI/ADR-RES ovarian.
Test [9] concerns T-47D breast.
Test [10] deals with BT-549 breast.
Test [11] relates to MDA-MB-435 melanoma.
The subject of test [12] is SW-620 colon.
Test [13] deals with MCF7 breast.
For test [14], the system named is HCT-116 colon.
The test system of test [15] is HCC-2998 colon.
For test [16], the system named is KM12 colon.
Test [17] deals with RPMI-8226 leukemia.

In the case of `Oc1ccc(-c2nn(-c3ccccc3)cc2-c2nc3ccccc3s2)cc1`, the growth is 93.5% in test [1]; 108% in [2]; 86.2% in test [3]; 99% in test [4]; 80.9% in test [5]; 85.3% in test [6]. The growth in [7] is 92.4%; in test [8], 81.1%; in test [9], 53%; in [10], 103%; in test [11], 102%; in [12], 99.6%. The growth in test [13] is 50.4%; in test [14], 88.8%; in [15], 102%; in test [16], 82.8%.

As for `ClC1=C(Cl)C(=C2C(Cl)=C(Cl)C(Cl)=C2Cl)C(Cl)=C1Cl`, the growth is 97.7% in test [1]; 115% in [2]; 100% in test [3]; 91.6% in [4]; 108% in test [5]; 114% in test [6]. Besides, the growth in test [7] is 94.1%; in [8], 105%; in test [9], 79.5%; in test [10], 107%; in test [11] it was 105%; in test [12], 102%. The growth in [13] is 90.3%; in test [14] it was 101%; in test [15], 109%; in test [16], 104%.

Take `N#CCNc1ccccc1N`: the growth was 93.1% in [1]; 109% in test [2]; 97.2% in test [3]; 84.5% in test [4]; 89.3% in test [5]; 101% in test [6]. For the same compound, the growth is 91.8% in test [7]; 95.5% in [8]; 59.9% in [9]; 87.2% in [10]; 106% in test [11]; 100% in [12]. The growth in test [13] is 88.8%; in test [14], 85.3%; in test [15], 96.9%; in test [16], 94%.

As for `CC[C@]1(O)CC2CN(CCc3c([nH]c4ccccc34)[C@@](C(=O)OC)(c3cc4c(cc3OC)N(C)[C@H]3[C@@](O)(C(=O)OC)[C@H](OC(C)=O)[C@]5(CC)C=CCN6CC[C@]43[C@@H]65)C2)C1` (stereo partly drawn), the growth was 2.81% (active) in test [17]; 12.6% in [1]; 33.2% in test [3]; 6.74% (active) in [4]; 15.9% in [5]; -56% (active) in test [6]. For the same compound, the growth in test [7] is 29.7%; in test [8] it was -17.4% (active); in [10] it was 34.2%; in [11] it was -17.8% (active); in test [12], 21.6%; in test [13] it was 8.22% (active). Moreover, the growth in [14] is 1.69% (active); in [15] it was -23.4% (active); in [16], -7.67% (active).

For the compound `COc1ccc(/C=N/NC(=O)c2ccc(S(C)(=O)=O)cc2)cc1OC`, the growth was 97.1% in test [17]; 111% in test [2]; 96.2% in test [3]; 102% in test [4]; 109% in test [5]; 108% in test [6]. In addition, the growth in [7] was 102%; in test [8], 108%; in [9] it was 96.6%; in test [10] it was 109%; in test [11], 109%; in test [12], 99.8%. Moreover, the growth was 92.4% in test [13], 89% in test [14], 98.5% in test [15] and 95.8% in test [16].

Turning to `COc1ccc(/C=C2\COc3ccc(O)c(O)c3C2=O)cc1OC`, the growth in [1] was 8.42% (active); in test [2] it was -16.6% (active); in test [3], 30.1%; in test [4], 40.2%; in test [5], -33.4% (active); in test [6], -16.7% (active). In addition, the growth in test [7] was 17.8%; in test [8] it was 2.76% (active); in test [9], -5.4% (active); in test [10], 29.4%; in test [11], -0.882% (active); in [12] it was 4.03% (active). The growth in test [13] was 13%; in test [14] it was -24.8% (active); in test [15], 46.1%; in test [16], 10.4%.

As for `O=C1OCCCCCCCCCC#Cc2ccccc21`, the growth in test [1] is 105%; in [2], 99%; in test [3], 91.3%; in [4], 97.3%; in test [5] it was 72.1%; in test [6] it was 122%. Besides, the growth in test [7] was 108%; in test [8], 99.7%; in test [9], 80.1%; in [10], 124%; in test [11], 104%; in test [12] it was 93.9%. In addition, the growth in [13] is 164%; in test [14], 70.4%; in test [16] it was 136%.

Turning to `O=C(CSCC(=O)N/N=C/c1ccccc1O)N/N=C\c1ccccc1O`, the growth in test [1] is 28.3%; in test [2], 56.2%; in test [3], 27.5%; in test [4], 27.8%; in test [5] it was 18.9%; in test [6], 34.5%. For the same compound, the growth in test [8] was 26.1%; in [9] it was 35.5%; in [10], 1.06% (active); in [11], 50.9%; in [12], 39.3%; in test [13] it was 19.5%. For the same compound, the growth is 16.6% in test [14] and 30.1% in test [15].

On to `CCOc1cc(C(C)(C)C)ccc1C1=N[C@H](c2ccc(Cl)cc2)[C@H](c2ccc(Cl)cc2)N1C(=O)N1CCN(CC#Cc2cccc3c2CN([C@@H]2CCC(=O)NC2=O)C3=O)CC1`, for which the growth is 17.2% in test [1]; 76% in test [2]; 26.5% in test [3]; 62.4% in [4]; 8.46% (active) in test [5]; 41.1% in test [6]. In addition, the growth was 16.9% in [7]; 25.9% in [8]; 13.3% in [9]; 22.9% in test [10]; 33.6% in [11]; 26.9% in [12]. Moreover, the growth in test [13] was 8.49% (active); in test [14] it was 17.8%; in test [15], 25.3%; in test [16], 26.3%.

In the case of `ClC1=C(Cl)C(Cl)=C(Cl)C1=Cc1ccc(Cl)cc1`, the growth in test [17] was -43.2% (active); in test [2], 71.9%; in [3] it was 75.4%; in [4], 95.5%; in test [6] it was -96.8% (active); in test [8], -47.5% (active). The growth in test [9] is 25.3%; in test [10], -38.9% (active); in test [11], -42.3% (active); in [12] it was -83.9% (active); in [13], 25%; in test [14], -84.1% (active). For the same compound, the growth in [15] was 30.9%; in test [16], -69.6% (active).

As for `CCCCOc1ccc(C(C)(C)c2ccc(OCCCC)cc2)cc1`, the growth in [17] is 91%; in [2], 109%; in test [3] it was 108%; in [4], 94.6%; in test [5], 103%; in test [6], 106%. Also, the growth in [8] was 101%; in test [9], 90.2%; in test [10], 106%; in test [11], 117%; in test [12] it was 112%; in [14], 95.8%. Further, the growth in test [15] is 105%; in test [16], 120%.
